Columns and labels:
[1] = target: T1, Serine/threonine-protein kinase D2 (Homo sapiens) (UniProt Q9BZL6); settings: at 1 µM;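 also: mean value of PRKD2 inhibition, from the GSK PKIS screening panel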
T1 sequence (whole entry): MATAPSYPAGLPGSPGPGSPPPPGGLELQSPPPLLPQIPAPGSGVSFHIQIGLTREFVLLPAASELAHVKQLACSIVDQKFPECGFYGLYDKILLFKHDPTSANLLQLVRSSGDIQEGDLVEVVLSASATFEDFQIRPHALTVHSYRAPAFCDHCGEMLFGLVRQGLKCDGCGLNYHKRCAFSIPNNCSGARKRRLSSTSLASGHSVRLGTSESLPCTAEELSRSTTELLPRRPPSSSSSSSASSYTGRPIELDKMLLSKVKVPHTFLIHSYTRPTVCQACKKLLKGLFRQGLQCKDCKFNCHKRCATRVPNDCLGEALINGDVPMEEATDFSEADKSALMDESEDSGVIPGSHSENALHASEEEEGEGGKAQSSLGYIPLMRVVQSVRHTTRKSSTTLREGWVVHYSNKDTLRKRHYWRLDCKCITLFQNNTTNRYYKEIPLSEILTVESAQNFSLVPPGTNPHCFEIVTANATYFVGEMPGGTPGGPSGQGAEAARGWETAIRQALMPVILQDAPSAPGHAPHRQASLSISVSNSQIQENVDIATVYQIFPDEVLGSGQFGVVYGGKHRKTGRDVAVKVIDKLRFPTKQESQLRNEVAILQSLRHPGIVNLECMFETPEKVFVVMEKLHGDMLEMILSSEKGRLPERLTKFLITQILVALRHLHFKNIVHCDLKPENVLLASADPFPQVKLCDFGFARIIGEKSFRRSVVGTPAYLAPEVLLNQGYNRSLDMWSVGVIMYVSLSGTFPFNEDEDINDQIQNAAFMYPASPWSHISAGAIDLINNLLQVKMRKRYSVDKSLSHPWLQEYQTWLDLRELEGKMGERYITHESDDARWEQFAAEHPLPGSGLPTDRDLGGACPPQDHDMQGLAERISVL

[2] = target: T2, Serine/threonine-protein kinase D3 (Homo sapiens) (UniProt O94806); settings: at 0.1 µM
T2 sequence (whole entry): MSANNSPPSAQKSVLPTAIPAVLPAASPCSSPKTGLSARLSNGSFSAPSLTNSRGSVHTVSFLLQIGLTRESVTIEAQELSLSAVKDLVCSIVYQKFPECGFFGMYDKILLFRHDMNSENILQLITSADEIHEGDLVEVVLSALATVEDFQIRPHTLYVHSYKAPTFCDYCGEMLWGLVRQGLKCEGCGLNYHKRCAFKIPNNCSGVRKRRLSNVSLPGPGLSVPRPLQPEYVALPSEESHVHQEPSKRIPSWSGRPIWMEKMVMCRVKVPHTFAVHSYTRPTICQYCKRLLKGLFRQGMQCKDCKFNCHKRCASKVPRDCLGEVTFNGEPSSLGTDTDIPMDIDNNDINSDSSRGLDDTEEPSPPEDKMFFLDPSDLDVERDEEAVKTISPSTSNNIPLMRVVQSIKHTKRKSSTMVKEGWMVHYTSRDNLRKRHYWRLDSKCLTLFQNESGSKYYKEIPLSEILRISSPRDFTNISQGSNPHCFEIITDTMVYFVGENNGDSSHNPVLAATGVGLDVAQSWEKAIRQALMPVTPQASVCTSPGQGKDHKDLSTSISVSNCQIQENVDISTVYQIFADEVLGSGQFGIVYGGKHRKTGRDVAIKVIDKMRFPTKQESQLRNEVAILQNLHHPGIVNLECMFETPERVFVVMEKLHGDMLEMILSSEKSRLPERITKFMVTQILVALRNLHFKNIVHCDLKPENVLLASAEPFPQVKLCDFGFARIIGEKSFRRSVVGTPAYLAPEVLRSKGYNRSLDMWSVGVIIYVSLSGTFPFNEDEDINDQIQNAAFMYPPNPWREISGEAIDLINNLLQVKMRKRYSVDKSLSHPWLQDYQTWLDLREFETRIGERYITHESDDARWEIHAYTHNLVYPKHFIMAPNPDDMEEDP

[3] = target: T2, Serine/threonine-protein kinase D3 (Homo sapiens); settings: at 1 µM
[4] = target: T3, cGMP-dependent protein kinase 1 (Homo sapiens) (UniProt Q13976); settings: at 0.1 µM
T3 sequence (whole entry): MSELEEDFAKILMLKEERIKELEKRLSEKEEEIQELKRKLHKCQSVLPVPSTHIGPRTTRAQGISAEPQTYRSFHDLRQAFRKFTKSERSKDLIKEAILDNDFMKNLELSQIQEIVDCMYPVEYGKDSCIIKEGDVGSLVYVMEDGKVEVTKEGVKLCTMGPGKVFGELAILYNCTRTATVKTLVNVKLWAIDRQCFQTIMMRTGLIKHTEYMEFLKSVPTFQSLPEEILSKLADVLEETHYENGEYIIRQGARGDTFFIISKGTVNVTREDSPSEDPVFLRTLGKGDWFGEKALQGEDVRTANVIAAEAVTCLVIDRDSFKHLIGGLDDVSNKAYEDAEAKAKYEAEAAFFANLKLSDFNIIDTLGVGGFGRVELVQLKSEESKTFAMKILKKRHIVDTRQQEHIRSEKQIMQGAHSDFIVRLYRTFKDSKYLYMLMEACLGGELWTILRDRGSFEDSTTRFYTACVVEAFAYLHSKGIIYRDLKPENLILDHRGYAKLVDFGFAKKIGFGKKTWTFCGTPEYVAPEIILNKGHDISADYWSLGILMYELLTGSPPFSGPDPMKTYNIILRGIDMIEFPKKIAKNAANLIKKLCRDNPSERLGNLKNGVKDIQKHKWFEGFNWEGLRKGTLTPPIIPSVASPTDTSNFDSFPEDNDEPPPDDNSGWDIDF

[5] = target: T3, cGMP-dependent protein kinase 1 (Homo sapiens); settings: at 1 µM
[6] = target: T4, cGMP-dependent protein kinase 2 (Homo sapiens) (UniProt Q13237); settings: at 0.1 µM
T4 sequence (whole entry): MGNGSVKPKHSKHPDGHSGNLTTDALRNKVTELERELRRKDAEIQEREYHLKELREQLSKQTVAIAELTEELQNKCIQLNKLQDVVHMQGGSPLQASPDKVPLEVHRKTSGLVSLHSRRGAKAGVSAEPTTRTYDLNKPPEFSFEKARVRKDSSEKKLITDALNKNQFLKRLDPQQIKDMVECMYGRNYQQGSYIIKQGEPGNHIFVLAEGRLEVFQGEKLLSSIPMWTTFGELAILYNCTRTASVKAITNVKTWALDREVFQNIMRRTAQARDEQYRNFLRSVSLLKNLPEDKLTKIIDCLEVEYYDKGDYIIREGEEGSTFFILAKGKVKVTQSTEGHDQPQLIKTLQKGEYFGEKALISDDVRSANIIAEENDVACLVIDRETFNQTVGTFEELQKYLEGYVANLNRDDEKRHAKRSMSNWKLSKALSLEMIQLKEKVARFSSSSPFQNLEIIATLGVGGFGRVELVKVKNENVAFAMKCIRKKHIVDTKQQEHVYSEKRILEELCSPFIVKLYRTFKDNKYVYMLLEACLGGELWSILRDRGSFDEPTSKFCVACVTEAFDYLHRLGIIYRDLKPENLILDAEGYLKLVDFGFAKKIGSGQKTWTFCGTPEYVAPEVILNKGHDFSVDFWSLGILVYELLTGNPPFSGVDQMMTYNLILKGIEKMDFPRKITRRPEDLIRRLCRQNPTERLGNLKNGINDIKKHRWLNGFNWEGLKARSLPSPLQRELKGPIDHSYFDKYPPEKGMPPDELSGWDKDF

[7] = target: T4, cGMP-dependent protein kinase 2 (Homo sapiens); settings: at 1 µM
[8] = target: T5, cAMP-dependent protein kinase catalytic subunit PRKX (Homo sapiens) (UniProt P51817); settings: at 0.1 µM
T5 sequence (whole entry): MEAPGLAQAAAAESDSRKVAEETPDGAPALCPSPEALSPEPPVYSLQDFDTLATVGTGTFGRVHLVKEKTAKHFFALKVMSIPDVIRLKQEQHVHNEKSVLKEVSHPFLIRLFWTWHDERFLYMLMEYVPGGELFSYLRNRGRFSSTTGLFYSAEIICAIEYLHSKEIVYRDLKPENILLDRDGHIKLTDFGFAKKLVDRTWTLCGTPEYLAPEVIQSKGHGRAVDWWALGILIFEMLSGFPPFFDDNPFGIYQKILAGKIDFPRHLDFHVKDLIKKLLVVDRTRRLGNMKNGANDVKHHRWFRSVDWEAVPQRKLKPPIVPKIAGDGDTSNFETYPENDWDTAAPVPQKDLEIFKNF

[9] = target: T5, cAMP-dependent protein kinase catalytic subunit PRKX (Homo sapiens); settings: at 1 µM
[10] = target: Rho-associated protein kinase 1 (Homo sapiens) (UniProt Q13464); settings: at 0.1 µM
Sequence of Rho-associated protein kinase 1 (Homo sapiens) (Q13464 2-1354 limits assumed): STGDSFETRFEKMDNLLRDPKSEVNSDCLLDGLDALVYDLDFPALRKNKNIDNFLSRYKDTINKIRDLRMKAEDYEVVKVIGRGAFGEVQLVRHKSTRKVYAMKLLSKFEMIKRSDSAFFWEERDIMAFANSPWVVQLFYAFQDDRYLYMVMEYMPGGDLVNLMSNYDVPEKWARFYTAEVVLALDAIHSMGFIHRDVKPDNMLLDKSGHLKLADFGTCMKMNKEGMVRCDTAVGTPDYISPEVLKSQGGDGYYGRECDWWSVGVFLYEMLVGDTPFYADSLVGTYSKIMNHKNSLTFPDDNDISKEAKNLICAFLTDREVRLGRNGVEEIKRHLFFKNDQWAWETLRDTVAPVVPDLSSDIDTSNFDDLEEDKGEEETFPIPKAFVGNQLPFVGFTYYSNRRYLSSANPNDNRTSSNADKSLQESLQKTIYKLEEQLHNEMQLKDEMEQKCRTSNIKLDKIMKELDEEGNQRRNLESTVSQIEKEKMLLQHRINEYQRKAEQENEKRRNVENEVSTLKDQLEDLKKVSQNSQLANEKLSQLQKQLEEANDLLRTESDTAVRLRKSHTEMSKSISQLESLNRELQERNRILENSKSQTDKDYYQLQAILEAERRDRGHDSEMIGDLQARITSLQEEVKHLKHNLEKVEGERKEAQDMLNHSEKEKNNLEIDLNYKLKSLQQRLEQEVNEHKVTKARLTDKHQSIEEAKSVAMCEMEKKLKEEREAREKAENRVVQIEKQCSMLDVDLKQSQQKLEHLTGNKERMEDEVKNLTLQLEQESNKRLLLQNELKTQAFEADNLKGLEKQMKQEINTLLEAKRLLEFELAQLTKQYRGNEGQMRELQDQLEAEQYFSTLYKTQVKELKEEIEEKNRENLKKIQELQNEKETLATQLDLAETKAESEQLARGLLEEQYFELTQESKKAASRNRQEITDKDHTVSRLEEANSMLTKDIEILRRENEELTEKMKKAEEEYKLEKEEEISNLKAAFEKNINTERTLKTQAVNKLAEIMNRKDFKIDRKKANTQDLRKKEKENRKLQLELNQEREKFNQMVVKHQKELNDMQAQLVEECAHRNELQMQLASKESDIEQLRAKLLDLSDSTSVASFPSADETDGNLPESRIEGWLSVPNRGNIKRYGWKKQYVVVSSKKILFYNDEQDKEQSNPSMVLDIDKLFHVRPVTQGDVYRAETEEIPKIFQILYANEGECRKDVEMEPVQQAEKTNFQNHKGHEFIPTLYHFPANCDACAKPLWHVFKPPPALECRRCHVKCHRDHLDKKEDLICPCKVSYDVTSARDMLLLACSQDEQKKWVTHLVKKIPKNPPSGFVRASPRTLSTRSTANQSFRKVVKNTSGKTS

[11] = target: Rho-associated protein kinase 1 (Homo sapiens) (UniProt Q13464); settings: at 1 µM
[12] = target: Rho-associated protein kinase 2 (Homo sapiens) (UniProt O75116); settings: at 0.1 µM
Sequence of Rho-associated protein kinase 2 (Homo sapiens) (O75116 whole entry, looked up): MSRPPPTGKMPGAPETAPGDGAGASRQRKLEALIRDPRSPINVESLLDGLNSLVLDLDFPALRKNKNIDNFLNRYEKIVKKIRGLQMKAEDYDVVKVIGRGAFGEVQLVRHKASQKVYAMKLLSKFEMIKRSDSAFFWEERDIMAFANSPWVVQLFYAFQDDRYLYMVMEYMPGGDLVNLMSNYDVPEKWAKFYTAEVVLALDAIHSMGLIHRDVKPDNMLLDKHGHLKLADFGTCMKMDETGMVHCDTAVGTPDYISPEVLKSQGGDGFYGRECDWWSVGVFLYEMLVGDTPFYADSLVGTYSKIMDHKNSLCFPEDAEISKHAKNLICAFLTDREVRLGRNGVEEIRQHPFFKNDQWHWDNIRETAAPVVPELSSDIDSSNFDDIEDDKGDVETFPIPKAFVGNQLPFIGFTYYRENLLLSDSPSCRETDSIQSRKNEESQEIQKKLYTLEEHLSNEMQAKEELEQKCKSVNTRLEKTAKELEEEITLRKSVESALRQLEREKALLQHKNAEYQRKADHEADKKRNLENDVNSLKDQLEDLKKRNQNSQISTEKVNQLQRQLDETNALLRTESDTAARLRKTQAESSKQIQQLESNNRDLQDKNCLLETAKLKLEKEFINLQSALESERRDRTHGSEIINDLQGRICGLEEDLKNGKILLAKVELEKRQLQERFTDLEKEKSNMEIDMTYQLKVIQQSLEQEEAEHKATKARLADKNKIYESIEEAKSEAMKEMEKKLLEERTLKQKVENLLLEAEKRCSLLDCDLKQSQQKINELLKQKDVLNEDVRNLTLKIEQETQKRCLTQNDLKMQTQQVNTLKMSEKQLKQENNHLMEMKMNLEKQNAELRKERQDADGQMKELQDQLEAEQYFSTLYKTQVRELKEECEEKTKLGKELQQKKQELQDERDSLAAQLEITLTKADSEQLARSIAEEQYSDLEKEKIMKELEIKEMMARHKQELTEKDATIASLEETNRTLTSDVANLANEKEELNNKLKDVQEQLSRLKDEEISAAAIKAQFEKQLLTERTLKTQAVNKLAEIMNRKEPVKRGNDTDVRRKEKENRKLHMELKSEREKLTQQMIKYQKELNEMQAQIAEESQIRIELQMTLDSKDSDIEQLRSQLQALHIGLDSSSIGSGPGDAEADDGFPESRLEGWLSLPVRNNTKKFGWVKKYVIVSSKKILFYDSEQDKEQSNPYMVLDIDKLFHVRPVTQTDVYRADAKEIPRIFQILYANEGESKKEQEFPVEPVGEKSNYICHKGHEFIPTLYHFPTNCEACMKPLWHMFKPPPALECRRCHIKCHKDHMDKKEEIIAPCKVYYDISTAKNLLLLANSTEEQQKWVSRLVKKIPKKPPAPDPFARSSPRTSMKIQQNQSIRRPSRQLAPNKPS

[13] = target: Rho-associated protein kinase 2 (Homo sapiens) (UniProt O75116); settings: at 1 µM
[14] = target: Ribosomal protein S6 kinase alpha-1 (Homo sapiens) (UniProt Q15418); settings: at 0.1 µM
Sequence of Ribosomal protein S6 kinase alpha-1 (Homo sapiens) (Q15418 whole entry): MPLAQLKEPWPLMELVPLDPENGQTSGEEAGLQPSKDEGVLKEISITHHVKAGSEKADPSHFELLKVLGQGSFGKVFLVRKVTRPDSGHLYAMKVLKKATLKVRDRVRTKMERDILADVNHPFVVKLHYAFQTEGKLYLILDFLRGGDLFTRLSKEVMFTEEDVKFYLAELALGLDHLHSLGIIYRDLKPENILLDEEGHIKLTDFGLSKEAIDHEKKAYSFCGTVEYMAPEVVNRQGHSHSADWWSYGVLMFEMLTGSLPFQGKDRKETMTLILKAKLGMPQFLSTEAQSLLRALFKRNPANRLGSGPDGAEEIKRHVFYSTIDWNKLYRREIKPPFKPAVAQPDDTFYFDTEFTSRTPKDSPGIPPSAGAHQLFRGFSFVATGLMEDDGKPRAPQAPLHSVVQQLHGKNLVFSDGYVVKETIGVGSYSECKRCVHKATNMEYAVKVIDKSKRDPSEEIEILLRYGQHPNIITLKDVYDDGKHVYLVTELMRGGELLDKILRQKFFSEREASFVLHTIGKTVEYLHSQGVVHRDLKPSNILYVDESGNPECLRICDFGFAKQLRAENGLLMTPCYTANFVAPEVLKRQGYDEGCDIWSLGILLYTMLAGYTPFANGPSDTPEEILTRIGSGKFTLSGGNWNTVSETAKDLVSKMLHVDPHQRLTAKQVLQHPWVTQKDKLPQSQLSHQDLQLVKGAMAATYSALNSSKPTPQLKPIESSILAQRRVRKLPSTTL

[15] = target: Ribosomal protein S6 kinase alpha-1 (Homo sapiens) (UniProt Q15418); settings: at 1 µM
[16] = target: Ribosomal protein S6 kinase alpha-3 (Homo sapiens) (UniProt P51812); settings: at 0.1 µM
[17] = target: Ribosomal protein S6 kinase alpha-3 (Homo sapiens) (UniProt P51812); settings: at 1 µM
[18] = target: Ribosomal protein S6 kinase alpha-2 (Homo sapiens) (UniProt Q15349); settings: at 0.1 µM
Sequence of Ribosomal protein S6 kinase alpha-2 (Homo sapiens) (Q15349 whole entry): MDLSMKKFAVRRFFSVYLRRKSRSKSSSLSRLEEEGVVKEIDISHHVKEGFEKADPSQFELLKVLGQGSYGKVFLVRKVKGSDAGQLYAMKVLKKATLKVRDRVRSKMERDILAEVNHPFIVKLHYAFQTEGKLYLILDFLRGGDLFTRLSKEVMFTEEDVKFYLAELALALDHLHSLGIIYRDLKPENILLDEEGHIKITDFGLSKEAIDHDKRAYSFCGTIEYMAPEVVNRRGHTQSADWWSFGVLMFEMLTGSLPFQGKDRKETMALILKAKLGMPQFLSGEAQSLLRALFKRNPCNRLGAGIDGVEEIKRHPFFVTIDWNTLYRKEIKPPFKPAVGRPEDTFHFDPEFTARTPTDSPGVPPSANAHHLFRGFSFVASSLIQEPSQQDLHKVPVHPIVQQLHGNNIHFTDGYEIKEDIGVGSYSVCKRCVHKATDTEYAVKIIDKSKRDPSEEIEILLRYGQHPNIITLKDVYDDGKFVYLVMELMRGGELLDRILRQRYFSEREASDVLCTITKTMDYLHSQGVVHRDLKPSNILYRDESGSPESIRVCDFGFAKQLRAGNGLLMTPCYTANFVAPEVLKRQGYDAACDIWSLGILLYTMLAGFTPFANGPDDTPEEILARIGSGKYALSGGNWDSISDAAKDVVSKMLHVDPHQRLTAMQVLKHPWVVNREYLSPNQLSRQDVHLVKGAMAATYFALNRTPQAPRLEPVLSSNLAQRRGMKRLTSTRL

[19] = target: Ribosomal protein S6 kinase alpha-2 (Homo sapiens) (UniProt Q15349); settings: at 1 µM
[20] = target: Ribosomal protein S6 kinase alpha-6 (Homo sapiens) (UniProt Q9UK32); settings: at 0.1 µM;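 also: reported value is the mean inhibition of RSK4, from the GSK PKIS kinase inhibitor screen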
Sequence of Ribosomal protein S6 kinase alpha-6 (Homo sapiens) (Q9UK32 whole entry): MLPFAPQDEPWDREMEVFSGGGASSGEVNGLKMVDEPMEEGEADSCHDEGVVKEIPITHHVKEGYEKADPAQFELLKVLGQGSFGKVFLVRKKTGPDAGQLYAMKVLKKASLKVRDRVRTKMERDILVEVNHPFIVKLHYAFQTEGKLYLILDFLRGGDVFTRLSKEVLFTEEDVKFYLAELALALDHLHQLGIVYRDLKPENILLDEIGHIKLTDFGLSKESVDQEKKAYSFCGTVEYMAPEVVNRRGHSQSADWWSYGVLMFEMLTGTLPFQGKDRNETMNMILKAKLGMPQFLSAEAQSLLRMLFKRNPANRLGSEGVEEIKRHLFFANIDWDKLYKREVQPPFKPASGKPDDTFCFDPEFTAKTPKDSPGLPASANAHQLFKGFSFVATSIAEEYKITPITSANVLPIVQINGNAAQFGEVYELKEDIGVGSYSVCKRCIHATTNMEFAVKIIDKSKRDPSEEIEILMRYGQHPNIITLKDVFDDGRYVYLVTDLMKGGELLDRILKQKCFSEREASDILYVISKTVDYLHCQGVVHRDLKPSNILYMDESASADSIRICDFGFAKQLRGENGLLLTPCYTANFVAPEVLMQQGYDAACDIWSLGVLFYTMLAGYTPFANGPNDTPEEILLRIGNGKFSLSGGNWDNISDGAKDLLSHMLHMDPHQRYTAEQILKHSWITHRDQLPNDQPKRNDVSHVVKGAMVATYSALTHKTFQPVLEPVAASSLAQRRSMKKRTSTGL

Cc1ccc(C(=O)NC(C)C)cc1-c1ccc(C(=O)NCC2CC2)cc1
inhibition [1]: -0.88% | inhibition [2]: -3.09% | inhibition [3]: -2.84% | inhibition [4]: -3.24% | inhibition [5]: -2.98% | inhibition [6]: -1.45% | inhibition [7]: -0.98% | inhibition [8]: -1.5% | inhibition [9]: -1.51% | inhibition [10]: -1.38% | inhibition [11]: -0.1% | inhibition [12]: -1.71% | inhibition [13]: -1.76% | inhibition [14]: 1.38% | inhibition [15]: -0.32% | inhibition [16]: 1.65% | inhibition [17]: 1.68% | inhibition [18]: -0.25% | inhibition [19]: 0.47% | inhibition [20]: -0.44%

CS(=O)(=O)CCNCc1cc(-c2cc3c(Nc4ccc(OCc5cccc(F)c5)c(Cl)c4)ncnc3s2)cs1
inhibition [1]: 4.68% | inhibition [2]: 4.68% | inhibition [3]: 5.41% | inhibition [4]: 4.85% | inhibition [5]: 8.33% | inhibition [6]: 3.09% | inhibition [7]: 4.67% | inhibition [8]: 1.65% | inhibition [9]: 2.04% | inhibition [10]: 3.25% | inhibition [11]: 4.5% | inhibition [12]: 3.92% | inhibition [13]: 5.77% | inhibition [14]: -0.03% | inhibition [15]: 1.94% | inhibition [16]: 1.24% | inhibition [17]: 1.57% | inhibition [18]: 3.28% | inhibition [19]: 2.95% | inhibition [20]: 0.77%

COc1cc(C)c(N(C)C(=O)CN(C)C)cc1Nc1nc(Nc2cccc(F)c2C(N)=O)c2cc[nH]c2n1
inhibition [1]: -0.62% | inhibition [2]: -1.31% | inhibition [3]: 0.06% | inhibition [4]: 0.67% | inhibition [5]: 3.77% | inhibition [6]: 2.1% | inhibition [7]: 2.31% | inhibition [8]: 0.78% | inhibition [9]: -0.64% | inhibition [10]: 0.77% | inhibition [11]: 1.48% | inhibition [12]: 0.89% | inhibition [13]: -0.53% | inhibition [14]: 1.17% | inhibition [15]: 3.02% | inhibition [16]: 1.14% | inhibition [17]: 1.43% | inhibition [18]: 1.84% | inhibition [19]: 2.69% | inhibition [20]: 1.67%

c1ccc(Oc2ccc(Nc3ncc(-c4ccccc4)o3)cc2)cc1
inhibition [1]: 3.8% | inhibition [2]: 2.14% | inhibition [3]: 3.61% | inhibition [4]: 2.21% | inhibition [5]: 3.15% | inhibition [6]: 1.21% | inhibition [7]: 3.1% | inhibition [8]: 2.99% | inhibition [9]: 6.18% | inhibition [10]: 3.48% | inhibition [11]: 4.29% | inhibition [12]: 4.32% | inhibition [13]: 4.11% | inhibition [14]: 1.98% | inhibition [15]: 3.12% | inhibition [16]: 0.81% | inhibition [17]: 1.91% | inhibition [18]: 0.83% | inhibition [19]: 1.55% | inhibition [20]: 0.67%

Reference: ChEMBL document CHEMBL1961873, “Compounds: GSK PKIS; Assays: Nanosyn kinase panel” (2012)
